# DT40 TDP1 no CPT – qHTS for Inhibitors of human tyrosyl-DNA phosphodiesterase 1 (TDP1): qHTS in cells in absence of CPT; DT40 Tdp1-/- hTDP1 cells, no CPT, ATP luminescence, 48 h; Potency, µM (series often up to 46.2 µM), for the others: at the highest dose activity change, negative = growth inhibition, most hits filed as inhibitors; hit rate 15% among 420,000; AID 686978, 2013; also: % is scaled to controls: 0 for no effect and ±100 for the full control effect; nearly all actives have a fitted effect of over 55% in size
#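 Growth kinetics read by CellTiter-Glo luminescence after ≥48 hr at 37 °C. Cells: DT40 Tdp1-/- stably carrying human TDP1, 400 per well, compound exposure in the absence of CPT (DMSO vehicle).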
# ATXN viability – reduces viability in counter-screen for ATXN expression inhibitors; S2 cells (HEK-293 line with an ATXN2-luciferase reporter) viability, CellTiter-Fluor protease fluorescence, 24 h; Potency, µM (titrated, usually from 56.7 µM), usual class: cytotoxic; hit rate 0.49% among 400,000; AID 651635; also: nearly all actives have a fitted effect of over 40% in size
# ATXN2 expr inh – reduces ATXN2 reporter expression in HEK-293 cells | HEK-293 ATXN2-luciferase reporter, luminescence, 24 h | Potency, µM (highest dose often 57 µM), inactives show at the highest dose activity change, negative = inhibition, hits mostly inhibitors | hit rate 0.72% among 360,000 | AID 1745845; also: % is scaled to controls: 0 for no effect and ±100 for the full control effect; nearly all actives have a fitted effect of over 55% in size
#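 qHTS (up to 57 uM final) was run with 24 h compound exposure of reporter cells at 37 °C. Each well was multiplexed: SteadyGlo luminescence measured ATXN2-luciferase expression after a fluorogenic Gly-Phe-AFC viability readout (25 uM final).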
# HepG2 tox – counter-screen for TGF-b inhibitors: cytotoxicity in HepG2 cells. HepG2 CAGA-GFP viability, ATP luminescence, 18 h. Potency, µM (top dose mostly 46.1 µM), for inactives: top-dose activity change, negative = cytotoxicity, usual class: cytotoxic. hit rate 0.76% among 410,000
#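 CellTiter-Glo luminescence gave cytotoxicity after 18 hours at 37 degrees C. The cells were HepG2 CAGA-GFP in 1% FBS DMEM, stimulated with 500 pg/mL TGF-beta after compound addition. %Activity was normalised to no-cell wells (complete cell-killing) and DMSO (no toxicity), and curves were fitted and classified.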
# TDP1 cell CPT – DT40-hTDP1 cell growth loss with CPT; chicken DT40 Tdp1-/-;hTDP1 cells + 20 nM CPT, ATP luminescence, 48 h; Potency, µM (doses to about 46.2 µM), without a hit: at the highest dose activity change, negative = growth inhibition, usual class: inhibitors; hit rate 12% among 420,000; AID 686979; also: % is scaled to controls: 0 for no effect and ±100 for the full control effect; nearly all actives have a fitted effect of over 55% in size
#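 Chicken DT40 Tdp1-/- cells complemented with human TDP1, 400 cells/well, exposed to compounds plus 20 nM camptothecin for at least 48 h at 37 C; viability read as ATP content by CellTiter-Glo luminescence.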
# TGFb SMAD3 inh – inhibitors of TGF-b signaling. Potency, µM (titrated, usually from 46.1 µM), for the others: top-dose activity, negative = inhibition, most hits filed as inhibitors. hit rate 1.2% among 410,000. AID 588855. HepG2 CAGA-GFP TGF-b/SMAD3 reporter, GFP fluorescence, 18 h; TGF-beta stimulated, 500 pg/mL final; also: % is scaled to controls: 0 for no effect and ±100 for the full control effect; nearly all actives have a fitted effect of over 65% in size
#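 Inhibition was scored as loss of TGF-beta-induced (500 pg/mL final, 18 hours, 37 degrees C) GFP in HEPG2 cells carrying a CAGA-GFP reporter, in DMEM with 1% FBS. Well GFP was summed per cell; Activity was normalised to unstimulated and stimulated DMSO wells, then concentration-response fitting.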
# Numbers without * were called inactive; i = inactive; ? = inconclusive; / = no result shown. Compounds with a hit are over-represented: about 17% of the library has one in this group of screens. Calls follow the shape of the dose curve; as a rule, active = well fitted curve in the direction sought with a large enough effect; inconclusive = small, poorly fitted or top-dose-only effect, or another doubt; inactive = no such curve, though single readings can be large; an effect the other way counts as inactive or inconclusive. Potency is read from the fitted curve at half-maximal effect.
SMILES,DT40 TDP1 no CPT,ATXN viability,ATXN2 expr inh,HepG2 tox,TDP1 cell CPT,TGFb SMAD3 inh
CCCCc1ccc(NC(=O)CSc2nc(=O)n(CCN(CC)CC)c3c2CCCC3)cc1,23µM*,/,?,-43%,?,-19%
CCOC(=O)CSc1nc2c(c(=O)[nH]c(=O)n2C)n1C/C=C(/C)Cl,-25%,i,-11%,-21%,3%,-2%
COc1ccccc1C(=O)Nc1ccc(C(=O)OCc2cc(=O)n3c4c(sc3n2)CCCC4)cc1,?,/,/,4%,?,11%
O=C(Nc1ccc2oc(-c3ccccc3)nc2c1)c1ccc2c(c1)OCCO2,16µM*,?,-19%,-35%,23µM*,-13%
c1cc(N2CCCC2)ccc1C(c1nnnn1C1CCCCC1)N1CCOCC1 (stereo not given),?,i,1%,-4%,?,-14%
Cn1c(=O)c2cc(NC(=O)NCc3ccc(F)cc3)ccc2n1C,-14%,i,11%,-1%,-10%,5%
Cc1ccc(NC(=O)c2cc(S(=O)(=O)N3CCC4(CC3)OCCO4)ccc2F)cc1Cl,15µM*,/,/,0%,8.2µM*,10%
COC(=O)C1CCN(CC(=O)NC(=O)Nc2ccccc2F)CC1,-6%,i,13%,-86%,-22%,-5%
CCOC(=O)C(C)NC(=O)CCc1nnc2ccc(N3CCC(C)CC3)nn12 (stereo not given),?,?,/,-18%,?,?
Cc1cc(C)c[n+](-c2nc3ccccc3nc2[N-]S(=O)(=O)c2ccc(Br)s2)c1,?,i,26%,4%,?,51%
CN(C)CCN(C(=O)c1ccc(C(=O)c2ccccc2)cc1)c1nc2cc3c(cc2s1)OCO3,?,i,-2%,-26%,-20%,0%
COc1ccc(-c2cc(OC(=O)c3ccccc3)c3c(C)oc(C)c3c(=O)c2)cc1OC,?,i,-1%,-3%,?,108%
Cn1c(OCc2cccnc2)nc2c1c(=O)n(Cc1ccc(F)cc1)c(=O)n2C,12µM*,i,-16%,-25%,21µM*,-34%
Cc1ccc(OC(=S)Nc2ccccc2)c(C)c1,16µM*,i,7%,5%,?,0%
O=C(NCc1nnnn1-c1ccc(F)c(F)c1)c1cc2ccccc2o1,-12%,i,-4%,0%,-7%,-5%
Cc1cc(C)cc(NC(=O)N2CCCC2C(=O)NCc2ccco2)c1 (stereo not given),4%,i,0%,5%,5%,9%
Cc1ccccc1C(=O)N1CCC(C(=O)N(CC(C)C)c2c(N)n(Cc3ccccc3)c(=O)[nH]c2=O)CC1,0%,?,12%,-4%,0%,-27%
COCCNc1nc2c(c(=O)n(C)c(=O)n2C)n1Cc1cccc(C(F)(F)F)c1,3.7µM*,i,-9%,-2%,3.3µM*,?
O=C(COC(=O)CN1C(=O)c2cccc([N+](=O)[O-])c2C1=O)NC1CCS(=O)(=O)C1 (stereo not given),13%,i,0%,0%,4%,-4%
Cc1nc2cc(-c3ccc(Cl)cc3)nn2c(NCCN(C)C)c1C,7.3µM*,i,0%,-31%,7.3µM*,-10%
Cc1ccccc1NC(=O)NC(N)=O,7%,i,/,-12%,-3%,-24%
Cc1ccccc1NC(=O)c1nc(S(C)(=O)=O)ncc1N(Cc1ccco1)Cc1sccc1C,21µM*,i,-6%,-14%,16µM*,1%
COc1ccc(-n2c(SCC(=O)NCC3CCCO3)nc3c(c2=O)SCC3)cc1OC (stereo not given),1%,i,1%,-17%,12%,-3%
Cc1ccc(NC(=O)Cn2cc(C=O)c3ccccc32)cc1,-24%,i,-9%,-29%,?,7.9µM*
CN(CC(=O)Nc1ccc(Cl)c(C(F)(F)F)c1)C(=O)Cc1ccsc1,16µM*,i,-23%,-18%,16µM*,-1%
SMILES,DT40 TDP1 no CPT,ATXN viability,ATXN2 expr inh,HepG2 tox,TDP1 cell CPT,TGFb SMAD3 inh
Nc1cc(N)nc(SCC(=O)NCCC2=CCCCC2)n1,-19%,i,4%,-10%,-15%,-2%
COc1ccccc1N(C)S(=O)(=O)c1ccc(C(=O)Nc2cc(OC)c(OC)c(OC)c2)cc1,12µM*,?,-30%,-1%,16µM*,5%
COc1ccccc1NC(=O)Cn1c(=O)c(CNc2ccccc2)cc2cc(OC)c(OC)cc21,6.5µM*,/,/,-15%,5.2µM*,1%
COc1cc(C2c3cc4c(cc3OC(Nc3ccc(C(=O)O)cc3)C2C)OCO4)cc(OC)c1OC (stereo not given),1.2µM*,?,-22%,-9%,1.3µM*,?
CC1CCN(c2ccc3nnc(CCC(=O)N4CCCCC4)n3n2)CC1,5%,i,2%,-10%,-24%,-15%
CC(C)c1ccc([C@@H]2O[C@H](CCc3ccccc3)CC3=C2C(=O)OC(C)(C)O3)cc1,16µM*,i,9%,/,?,/
OC(CN(Cc1ccccc1)Cc1ccccc1)c1ccccc1 (stereo not given),18µM*,i,-11%,-14%,16µM*,-5%
C[C@@H](C(=O)Nc1ccc2ccccc2c1)[C@@H]1C[C@@]1(C)[C@@H](NC(=O)OCc1ccccc1)c1ccccc1,16µM*,i,3%,-58%,?,?
O=C(Nc1ccncc1)c1cc(-c2ccccc2)nc2ccccc12,21µM*,?,/,-19%,?,6%
COc1cc2ncnc(NCCc3ccccc3)c2cc1OC,9.2µM*,?,-25%,-24%,13µM*,?
CN(CC(=O)NCC(=O)Nc1ccc(F)c(F)c1F)C1CCS(=O)(=O)C1 (stereo not given),3%,i,0%,0%,-7%,0%
CNC(=O)N(O)C1N(/N=C/c2c(F)cccc2Cl)C(=S)SC1(C)C (stereo not given),9%,i,-5%,-16%,-3%,-2%
